For 22 compounds, outcome and AC50 results are on record in PubChem BioAssay (EPA / NIEHS).

Records with an inconclusive call do not appear. Activity calls are given as the source filed them. The calls were made as follows, unless noted: active = hit-call score of the fitted dose curve at least 0.9, where 1 is the maximum; inconclusive = response in the unintended direction; inactive = score below 0.9.

Sequence of rat Thyrotropin Releasing Hormone Receptor (TRH), Trhr (gene 25570) (Q01717 whole entry, looked up): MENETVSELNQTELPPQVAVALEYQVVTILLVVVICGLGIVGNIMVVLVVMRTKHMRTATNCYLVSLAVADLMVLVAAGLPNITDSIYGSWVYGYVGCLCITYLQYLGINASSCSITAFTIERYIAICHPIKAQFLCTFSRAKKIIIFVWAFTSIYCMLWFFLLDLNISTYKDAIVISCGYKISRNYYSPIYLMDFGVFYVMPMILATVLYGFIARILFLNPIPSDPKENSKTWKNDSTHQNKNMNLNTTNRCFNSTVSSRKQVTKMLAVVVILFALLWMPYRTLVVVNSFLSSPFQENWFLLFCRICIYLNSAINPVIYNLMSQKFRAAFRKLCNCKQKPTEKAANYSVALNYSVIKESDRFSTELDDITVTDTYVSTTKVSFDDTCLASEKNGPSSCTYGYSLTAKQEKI
Sequence of Glutamate receptor ionotropic, kainate 1 (Rattus norvegicus) (P22756 whole entry, looked up): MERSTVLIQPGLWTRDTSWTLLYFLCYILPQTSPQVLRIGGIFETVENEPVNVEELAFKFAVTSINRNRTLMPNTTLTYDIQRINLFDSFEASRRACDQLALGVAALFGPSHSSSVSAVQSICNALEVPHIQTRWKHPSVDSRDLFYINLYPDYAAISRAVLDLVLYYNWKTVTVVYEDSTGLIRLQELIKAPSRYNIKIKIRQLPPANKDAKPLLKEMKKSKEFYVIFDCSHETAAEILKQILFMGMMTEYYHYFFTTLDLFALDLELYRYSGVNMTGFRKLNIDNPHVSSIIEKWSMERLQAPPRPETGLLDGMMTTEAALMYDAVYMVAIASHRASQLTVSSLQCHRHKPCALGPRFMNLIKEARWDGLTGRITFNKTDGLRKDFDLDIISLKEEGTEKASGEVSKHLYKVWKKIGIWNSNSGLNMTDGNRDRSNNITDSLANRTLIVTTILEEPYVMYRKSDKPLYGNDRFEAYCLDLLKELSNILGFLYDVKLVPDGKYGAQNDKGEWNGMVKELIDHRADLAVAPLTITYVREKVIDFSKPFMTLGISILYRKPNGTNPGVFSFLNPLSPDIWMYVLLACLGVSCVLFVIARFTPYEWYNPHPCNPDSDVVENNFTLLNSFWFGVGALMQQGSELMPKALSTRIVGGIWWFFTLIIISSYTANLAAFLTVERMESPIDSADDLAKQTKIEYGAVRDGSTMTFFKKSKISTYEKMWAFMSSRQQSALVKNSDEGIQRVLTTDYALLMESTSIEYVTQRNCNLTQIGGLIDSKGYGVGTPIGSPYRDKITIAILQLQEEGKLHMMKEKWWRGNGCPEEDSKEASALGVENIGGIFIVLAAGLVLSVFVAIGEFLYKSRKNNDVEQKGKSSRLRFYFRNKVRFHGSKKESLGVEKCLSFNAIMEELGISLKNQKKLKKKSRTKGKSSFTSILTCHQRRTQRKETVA
Sequence of bovine Gamma-Aminobutyric Acid Type A Receptor Agonist (GABAR Agonist), GABRA1 (gene 780973) (P08219 whole entry, looked up): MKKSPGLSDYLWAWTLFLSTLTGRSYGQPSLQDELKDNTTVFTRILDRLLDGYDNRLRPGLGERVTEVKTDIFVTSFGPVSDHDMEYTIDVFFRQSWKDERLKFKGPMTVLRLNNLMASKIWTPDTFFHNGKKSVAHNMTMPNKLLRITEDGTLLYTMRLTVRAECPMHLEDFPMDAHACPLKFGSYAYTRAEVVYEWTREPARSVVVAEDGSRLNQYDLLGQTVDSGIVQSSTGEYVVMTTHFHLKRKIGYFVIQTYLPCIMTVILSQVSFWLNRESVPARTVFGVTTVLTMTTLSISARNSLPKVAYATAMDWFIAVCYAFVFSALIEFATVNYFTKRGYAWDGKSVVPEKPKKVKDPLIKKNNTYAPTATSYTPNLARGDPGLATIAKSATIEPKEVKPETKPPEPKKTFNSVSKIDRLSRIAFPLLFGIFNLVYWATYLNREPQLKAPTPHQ
Sequence of human Peripheral-type Benzodiazepine Receptor (PBR), TSPO (gene 706) (P30536 whole entry, looked up): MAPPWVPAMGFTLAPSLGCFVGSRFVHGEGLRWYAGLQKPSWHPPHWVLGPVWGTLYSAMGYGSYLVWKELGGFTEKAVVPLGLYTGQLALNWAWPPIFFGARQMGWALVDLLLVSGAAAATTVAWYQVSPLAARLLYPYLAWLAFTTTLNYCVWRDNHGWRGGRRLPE

The first experiment has as its target rat Thyrotropin Releasing Hormone Receptor (TRH), Trhr (gene 25570) (UniProt Q01717). Nature of the experiment: NVS_GPCR_rTRH: NovaScreen (NVS) G Protein-Coupled Receptor Assay for rat Thyrotropin Releasing Hormone Receptor (TRH) (AID 2283329).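 Also: hit means lower bound tracer signal versus DMSO baseline.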 An outline of the steps: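 Test compounds are screened at 25 uM in duplicate against radioligand binding in rat forebrain membranes, with active pairs followed up over a concentration range. Detection uses filter-based radiodetection after a 4 h exposure.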
As to `O=C1CCCCC1`, the compound was called inactive.
For the compound `C#CC(O)C(CC)CCCC` (configuration not stated), the compound was called inactive.
On to `CS(=O)(=O)c1ccc([C@@H](C[C@H]2CCC(=O)C2)C(=O)Nc2cnccn2)cc1Cl`, for which the result was inactive.
By AC50 is commonly meant the concentration at which the activity in the assay is half-maximal. On to `O=C(O)CN(CC(=O)O)CC(=O)O`, for which the AC50 is 5.7 µM (active).
On to `O=[Si]=O`, for which the compound was called inactive.
For `CC(=O)[C@@]1(O)CC[C@H]2[C@@H]3CCC4=CC(=O)CC[C@]4(C)[C@H]3CC[C@@]21C`, the compound was classed as inactive.
`Cc1cc(Cc2ccc(N)c(C)c2)ccc1N`: the compound was classed as inactive.

The next experiment has as its target human Peripheral-type Benzodiazepine Receptor (PBR), TSPO (gene 706) (UniProt P30536). Nature of the experiment: NVS_MP_hPBR: NovaScreen (NVS) Membrane Protein Assay for human Peripheral-type Benzodiazepine Receptor (PBR) (AID 2283331).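 Also: hits reduce radioligand binding relative to DMSO baseline.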 In short, it runs like this: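 Human colonic cell membranes were incubated with test chemical for 1 hour; radioligand binding was measured by filter-based scintillation counting. Primary screen ran in duplicate at 25 uM, with actives followed in concentration series; loss of signal versus DMSO baseline.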
Turning to `Oc1ccc(O)cc1`, the outcome was inactive.
Consider `Cc1cc(Cc2ccc(N)c(C)c2)ccc1N`, for which the call was inactive.
Regarding `CC(C)(O)c1ccc(CNC(=O)c2cccnc2Oc2ccc(F)cc2)cc1`, the AC50 is 8.65 µM (active).
With `CCCCCCC(CCCCCCCCCCC(=O)OCC(COC(C)=O)OC(C)=O)OC(C)=O` (configuration not stated), the call was inactive.
Turning to `CC(COCC(C)OC(=O)c1ccccc1)OC(=O)c1ccccc1` (configuration not stated), the compound was called inactive.

For a further experiment, the target named is Glutamate receptor ionotropic, kainate 1 (Rattus norvegicus) (UniProt P22756). The experiment can be described thus: NVS_IC_rKAR: NovaScreen (NVS) Ion Channel Assay for rat Kainic Acid Receptors (KAR) (AID 2283334; active = hit-call score of the fitted dose curve at least 0.9, where 1 is the maximum; inactive = score below 0.9). In short, it runs like this:
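Radioligand displacement binding using rat forebrain membranes, 1 h incubation, filter-based scintillation counting. Screened in duplicate at 25 uM, with actives retested in concentration-response up to 50 uM; fitted against DMSO.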
`CC(C)COC(=O)CCCCC(=O)OCC(C)C`: the compound was classed as inactive.
Regarding `COC(=O)CCC(=O)OC`, the result was inactive.
As to `O=C(Oc1ccccc1)c1cccc(C(=O)Oc2ccccc2)c1`, the compound was classed as inactive.

The target of the next experiment is rat Peripheral-type Benzodiazepine Receptor (PBR), Tspo (gene 24230) (UniProt P16257). The experiment can be described thus: NVS_MP_rPBR: NovaScreen (NVS) Membrane Protein Assay for rat Peripheral-type Benzodiazepine Receptor (PBR) (AID 2283335). An outline of the steps: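 Rat kidney membranes; radioligand binding with displacement, filter-based scintillation counting, 1 h incubation. Primary screen in duplicate at 25 uM, actives followed in concentration series; loss of binding vs DMSO.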
Sequence of rat Peripheral-type Benzodiazepine Receptor (PBR), Tspo (gene 24230) (P16257 whole entry, looked up): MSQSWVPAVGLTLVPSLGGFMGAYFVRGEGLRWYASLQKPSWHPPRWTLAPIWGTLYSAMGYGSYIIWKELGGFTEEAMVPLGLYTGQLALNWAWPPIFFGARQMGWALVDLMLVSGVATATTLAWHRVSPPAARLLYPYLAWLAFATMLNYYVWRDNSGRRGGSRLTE
Turning to `Cc1ccc(-c2cc(C(F)(F)F)nn2-c2ccc(S(N)(=O)=O)cc2)cc1`, the outcome was inactive.
Take `Cc1cc(Cc2ccc(N)c(C)c2)ccc1N`: the outcome was inactive.
In the case of `CC(C)(O)c1ccc(CNC(=O)c2cccnc2Oc2ccc(F)cc2)cc1`, the AC50 is 4.31 µM (active).
With `CC(COCC(C)OC(=O)c1ccccc1)OC(=O)c1ccccc1` (configuration not stated), the AC50 is 17 µM (active).

Another experiment has as its target bovine Gamma-Aminobutyric Acid Type A Receptor Agonist (GABAR Agonist), GABRA1 (gene 780973) (UniProt P08219). The experiment can be described thus: NVS_LGIC_bGABAR_Agonist: NovaScreen (NVS) Ligand-Gated Ion Channel Assay for bovine Gamma-Aminobutyric Acid Type A Receptor Agonist (GABAR Agonist) (AID 2283338). The method, then: NVS_LGIC_bGABAR_Agonist is a biochemical, single-readout assay that uses extracted gene-proteins from Bovine cerebellar membranes in a tissue-based cell-free assay. Measurements were taken 1 hour after chemical dosing in a 48-well plate.NVS_LGIC_bGABAR_Agonist is one of one assay component(s) measured or calculated from the NVS_LGIC_bGABAR_Agonist assay. It is designed to make measurements of radioligand binding, a form of binding reporter, as detected with scintillation counting signals by Filter-based radiodetection technology.Data from the assay component NVS_LGIC_bGABAR_Agonist was analyzed into 1 assay endpoint. This assay endpoint, NVS_LGIC_bGABAR_Agonist, was analyzed in the positive analysis fitting direction relative to DMSO as the negative control and baseline of activity. Using a type of binding reporter, gain-of-signal activity can be used to understand changes in the binding as they relate to the gene GABRA1. Furthermore, this assay endpoint can be referred to as a primary readout, because the performed assay has only produced 1 assay endpoint. To generalize the intended target to other relatable targets, this assay endpoint is annotated to the ion channel intended target family, where the subfamily is ligand-gated ion channel.
(§1) Binding assays used specific radioligands (tritiated, iodinated) with non-radioactive competitive displacement ligands in agonist or antagonist protocols (as indicated) and various reference compounds and inhibitors to titrate specific binding to receptors and transporters. Most enzyme assays (CYPs, kinases, phosphatases, proteases, HDACs) used recombinant protein and specific substrates (fluorescence mostly, some colorimetric and radioactive) and inhibitors, followed by a biochemical separation of substrate and product. All assays for the biochemical HTS were initially run in duplicate at a single concentration (10 uM for CYP450 assays and 25 uM for all others). […] Each assay was run with positive and negative controls, and concurrent controls on every plate. The follow-up (secondary) screen tested active chemical-pairs in concentration series, as well as a few additional assays not tested in the primary screen, some selected negative inactives, and several cases re-run in the concentration series for confirmatory purposes.
Regarding `Cc1c(C)c2c(c(C)c1O)CCC(C)(COc1ccc(CC3SC(=O)NC3=O)cc1)O2` (configuration not stated), the compound was classed as inactive.
Take `CC(C)(C)c1ccccc1`: the compound was classed as inactive.
With `N[C@@H](Cc1c[nH]c2ccccc12)C(=O)O`, the compound was classed as inactive.

The test system of the next experiment is NCBI gene 100848466. Nature of the experiment: NVS_NR_bPR: NovaScreen (NVS) Nuclear Receptor Binding Assay for bovine Progextron Receptor (PR) (AID 2283343).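 As to AC50: actives lower bound radioligand signal below DMSO meaning displacement of the label.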 The method, then: NVS_NR_bPR is a biochemical, single-readout assay that uses extracted gene-proteins from Bovine uterine membranes in a tissue-based cell-free assay. Measurements were taken 18 hours after chemical dosing in a 96-well plate.NVS_NR_bPR is one of one assay component(s) measured or calculated from the NVS_NR_bPR assay. It is designed to make measurements of radioligand binding, a form of binding reporter, as detected with scintillation counting signals by Lysate-based radiodetection technology.Data from the assay component NVS_NR_bPR was analyzed into 1 assay endpoint. This assay endpoint, NVS_NR_bPR, was analyzed in the positive analysis fitting direction relative to DMSO as the negative control and baseline of activity. Using a type of binding reporter, loss-of-signal activity can be used to understand changes in the binding as they relate to the gene PGR. Furthermore, this assay endpoint can be referred to as a primary readout, because the performed assay has only produced 1 assay endpoint. To generalize the intended target to other relatable targets, this assay endpoint is annotated to the nuclear receptor intended target family, where the subfamily is steroidal.
as §1
As to `O=C1OC(c2ccc(O)cc2)(c2ccc(O)cc2)c2ccccc21`, the call was inactive.
As for `CCCCCCCCCCCCCCOS(=O)(=O)O`, the half-maximal activity concentration (AC50) is 25 µM (active).
Turning to `CC(=O)[C@@]1(O)CC[C@H]2[C@@H]3CCC4=CC(=O)CC[C@]4(C)[C@H]3CC[C@@]21C`, the AC50 is 0.467 µM (active).
With `O=C1c2c(O)cccc2Cc2cccc(O)c21`, the AC50 was 42.7 µM (active).
On the same count and under the same terms, next, `CC(=O)O[C@]1(C(C)=O)CC[C@H]2[C@@H]3C=C(Cl)C4=CC(=O)[C@@H]5C[C@@H]5[C@]4(C)[C@H]3CC[C@@]21C`: 0.0857 µM (active).
